Activity calls are given as the source filed them.
Tests used:
[1] = optical density shifts of acrAB sulA E. coli – strain DRC41, OD650, 48 h, E. coli filamentation inducer project, primary screen (AID 1152); conditions: higher = more signal, called active from +8 up or from −8 down;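 also: E. coli MC1000 strain DRC41 lacking acrAB efflux pump and sulA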
[2] = probe aLefty1 binding on compound microarray – biochemical, small-molecule microarray, 635/667 nm fluorescence, primary screen (AID 1153); conditions: higher = more signal;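 also: score merges spot fluorescence with signal-to-noise ratio from the scanned slide images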
[3] = plasmodial surface anion channel blockers, osmotic lysis – cell-based, P. falciparum Indochina, OD700, 1 h, primary screen (AID 1154); conditions: P. falciparum Indochina infected RBC osmotic lysis, higher = more signal, called active from +8 up or from −8 down
[4] = plasmodial surface anion channel blockers, osmotic lysis – cell-based, P. falciparum Indochina, OD700, 2 h, primary screen (AID 1155);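 also: lysis reports solute entry through the parasite surface anion channel PSAC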; conditions: P. falciparum Indochina infected erythrocytes, higher = more signal, called active from +8 up or from −8 down
[5] = changes in parasitized red cell lysis, either direction – P. falciparum Indochina, OD700, 3 h, PSAC antagonist project, primary screen (AID 1156); conditions: P. falciparum-infected erythrocytes, osmotic lysis, higher = more signal, called active from +8 up or from −8 down
[6] = plasmodial surface anion channel blockers, osmotic lysis – cell-based, P. falciparum Indochina, OD700, 18 h, primary screen (AID 1157); conditions: P. falciparum Indochina infected erythrocytes, osmotic lysis OD700, 18 h; higher = more signal, called active from +8 up or from −8 down
[7] = S6 kinase pathway phospho-S6 level changes – cell-based, A549, cytoblot, luminescence, serum-stimulated, primary screen (AID 1158); conditions: 5 h, higher = more signal;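 also: serum-stimulated A549 lung adenocarcinoma cells; signal is phosphorylated S6 detected by cytoblot immunostaining with HRP secondary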
[8] = biological target: NADPH oxidase 2 (Homo sapiens) (UniProt P04839); assay: compounds shifting NOX2 Amplex Red fluorescence – cell-based, HEK293-NOX2, PMA-stimulated, NOX inhibitor project, primary screen (AID 1159); conditions: 45 min, higher = more signal, called active from +8 up or from −8 down; also: test concentration not given here
Chain of NADPH oxidase 2 (Homo sapiens) (P04839 whole entry, looked up): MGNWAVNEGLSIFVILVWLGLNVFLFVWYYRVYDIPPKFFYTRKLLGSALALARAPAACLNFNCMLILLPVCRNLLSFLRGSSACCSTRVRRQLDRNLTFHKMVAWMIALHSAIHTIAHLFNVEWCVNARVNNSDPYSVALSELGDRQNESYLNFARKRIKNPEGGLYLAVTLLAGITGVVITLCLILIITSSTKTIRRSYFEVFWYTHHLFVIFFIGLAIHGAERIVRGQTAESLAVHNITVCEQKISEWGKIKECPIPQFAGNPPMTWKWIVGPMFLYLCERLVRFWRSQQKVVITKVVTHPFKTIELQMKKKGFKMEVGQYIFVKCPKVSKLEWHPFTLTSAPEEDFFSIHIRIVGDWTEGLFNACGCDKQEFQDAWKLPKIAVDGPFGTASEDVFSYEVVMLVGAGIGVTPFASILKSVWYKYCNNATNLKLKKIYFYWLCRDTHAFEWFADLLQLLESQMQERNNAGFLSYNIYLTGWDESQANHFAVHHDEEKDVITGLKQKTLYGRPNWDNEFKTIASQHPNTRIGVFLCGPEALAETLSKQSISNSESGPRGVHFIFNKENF

[9] = biological target: NADPH oxidase 4 (Homo sapiens) (UniProt Q9NPH5); assay: compounds shifting NOX4 Amplex Red fluorescence – cell-based, HEK293-NOX4, tetracycline-induced, NOX inhibitor project, primary screen (AID 1160); conditions: HEK293-NOX4, Amplex Red H2O2 fluorescence, 45 min; higher = more signal, called active from +8 up or from −8 down
Chain of NADPH oxidase 4 (Homo sapiens) (Q9NPH5 whole entry, looked up): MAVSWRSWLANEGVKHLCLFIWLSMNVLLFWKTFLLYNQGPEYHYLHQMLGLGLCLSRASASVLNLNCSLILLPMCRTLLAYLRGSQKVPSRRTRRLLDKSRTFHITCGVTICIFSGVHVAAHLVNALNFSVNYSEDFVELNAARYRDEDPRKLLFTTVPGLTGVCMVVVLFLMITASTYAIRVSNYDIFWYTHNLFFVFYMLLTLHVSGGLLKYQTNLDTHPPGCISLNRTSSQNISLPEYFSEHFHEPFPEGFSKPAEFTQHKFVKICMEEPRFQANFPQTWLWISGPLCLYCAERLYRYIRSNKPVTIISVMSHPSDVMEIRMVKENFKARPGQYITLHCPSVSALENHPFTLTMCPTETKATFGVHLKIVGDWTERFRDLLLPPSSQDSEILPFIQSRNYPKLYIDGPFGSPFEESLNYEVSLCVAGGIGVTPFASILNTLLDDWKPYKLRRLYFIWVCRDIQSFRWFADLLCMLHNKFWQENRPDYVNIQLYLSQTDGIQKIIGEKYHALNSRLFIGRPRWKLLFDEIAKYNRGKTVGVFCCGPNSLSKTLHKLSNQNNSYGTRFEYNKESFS

[10] = biological target: NADPH oxidase 5 (Homo sapiens) (UniProt Q96PH1); assay: compounds shifting NOX5 Amplex Red fluorescence – cell-based, HEK293-NOX5, NOX inhibitor project, primary screen (AID 1161); conditions: HEK293-NOX5, ionomycin, 45 min, higher = more signal
Chain of NADPH oxidase 5 (Homo sapiens) (Q96PH1 whole entry, looked up): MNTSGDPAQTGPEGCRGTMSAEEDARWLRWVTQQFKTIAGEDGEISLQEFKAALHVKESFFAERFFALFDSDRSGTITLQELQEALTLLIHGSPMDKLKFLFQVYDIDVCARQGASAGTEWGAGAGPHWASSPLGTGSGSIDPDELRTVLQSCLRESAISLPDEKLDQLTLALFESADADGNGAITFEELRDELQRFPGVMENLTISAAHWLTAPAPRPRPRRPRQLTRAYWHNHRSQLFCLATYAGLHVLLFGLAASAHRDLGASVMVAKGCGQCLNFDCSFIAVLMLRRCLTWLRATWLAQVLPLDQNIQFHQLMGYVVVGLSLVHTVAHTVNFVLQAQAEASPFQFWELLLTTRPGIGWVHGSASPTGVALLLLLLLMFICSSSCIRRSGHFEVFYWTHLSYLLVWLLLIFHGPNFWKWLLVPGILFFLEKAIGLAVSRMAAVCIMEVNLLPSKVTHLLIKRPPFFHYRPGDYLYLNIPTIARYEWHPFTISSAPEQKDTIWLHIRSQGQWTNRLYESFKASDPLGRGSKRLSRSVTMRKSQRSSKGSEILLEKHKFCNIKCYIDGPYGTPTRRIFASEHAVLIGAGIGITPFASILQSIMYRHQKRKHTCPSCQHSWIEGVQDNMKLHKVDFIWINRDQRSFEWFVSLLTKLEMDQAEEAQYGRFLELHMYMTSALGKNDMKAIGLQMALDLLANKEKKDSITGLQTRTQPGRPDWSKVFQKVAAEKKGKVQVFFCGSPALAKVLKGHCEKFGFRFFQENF

SMILES | z-score [1] | composite z-score [2] | z-score [3] | z-score [4] | z-score [5] | z-score [6] | z-score [7] | z-score [8] | z-score [9] | z-score [10]
CCCNC(=O)OC[C@H]1O[C@H](CCON=C(C)CCN2CCc3nc(CC)c(CC)cc3C2)C=C[C@@H]1Oc1ccc(OC)cc1 | -0.611 (inactive) | -0.0949 | 8.46 (active) | 1.12 (inactive) | 1.66 (inactive) | 0.539 (inactive) | 0.58 | -3.19 (inactive) | -1.7 (inactive) | -3.32
CCOC(=O)NN=C1C[C@@H](O)[C@@H](O)[C@@H]2[C@@H]3C(=O)N(Cc4ccccc4)C(=O)[C@@H]3CC[C@H]12 | -0.356 (inactive) | -0.332 | 1.39 (inactive) | -0.673 (inactive) | -0.0654 (inactive) | -1.36 (inactive) | 0.577 | 1.15 (inactive) | 0.547 (inactive) | 0.0313
CC(C)=CCCC(C)=CCON=C1C[C@@H](O)[C@@H](O)[C@@H]2[C@@H]3C(=O)N(C[C@@H]4CCCO4)C(=O)[C@@H]3CC[C@H]12 | -0.249 (inactive) | -0.0501 | 2.57 (inactive) | 0.847 (inactive) | 0.193 (inactive) | 0.55 (inactive) | 0.659 | 0.0784 (inactive) | 0.256 (inactive) | -2.11
CO[C@H]1COC(=O)[C@@H](C)COC(=O)[C@H](C)NC(=O)CC=C[C@H]1C | -0.0819 (inactive) | -0.0186 | -0.0875 (inactive) | 0.725 (inactive) | 0.76 (inactive) | 0.403 (inactive) | -0.144 | 1.72 (inactive) | 0.315 (inactive) | 0.895
CC(CCN1CCCc2nc(C)c(C)cc21)=NO[C@@H](C)c1cc(-c2c(C)cc(C)cc2C)no1 | 1.22 (inactive) | 0.0402 | 3.44 (inactive) | 0.762 (inactive) | 1.35 (inactive) | 0.465 (inactive) | 0.124 | -1 (inactive) | -0.469 (inactive) | 0.221
C#CCCCON=C1[C@H]2CCn3c(=O)n(C)c(=O)n3[C@H]2[C@H](O)[C@@H]2O[C@H]12 | 0.117 (inactive) | 0.126 | -0.611 (inactive) | 0.147 (inactive) | -0.354 (inactive) | 0.0334 (inactive) | -0.0228 | -0.0249 (inactive) | -0.124 (inactive) | 0.71
CO[C@@H]1COC(=O)CC=C[C@@H](C)[C@@H]2C=C[C@H](O)[C@@H](COC(=O)CC=C[C@H]1C)O2 | 0.988 (inactive) | -0.0984 | 0.872 (inactive) | -0.28 (inactive) | 0.178 (inactive) | -0.213 (inactive) | 1.2 | 0.262 (inactive) | 1.18 (inactive) | 0.589
CCCCC#C[C@@H]1C=C[C@H](Oc2cc(OC)c(OC)c(OC)c2)[C@@H](COC(=O)OCC)O1 | 0.525 (inactive) | -0.147 | 8.03 (active) | 0.673 (inactive) | -0.172 (inactive) | 0.0018 (inactive) | -0.153 | -1.82 (inactive) | 0.215 (inactive) | -2.66
CC(CCN1CCc2nc(-c3ccccc3)c(-c3ccccc3)cc2C1)=NOC[C@@H](O)COCc1ccco1 | 1.17 (inactive) | -0.101 | 3.04 (inactive) | 0.369 (inactive) | 0.686 (inactive) | 0.195 (inactive) | 0.615 | -0.636 (inactive) | -0.00269 (inactive) | -0.624
COC(=O)C1=C(C)N(Cc2ccccc2)[C@]23O[C@](C(=O)OC)(C(=O)N2[C@@H]1c1ccccc1)C(C(=O)OC)=C3C(=O)OC | 0.214 (inactive) | 0.0774 | 2.05 (inactive) | -0.468 (inactive) | 0.323 (inactive) | -1.52 (inactive) | 2.22 | 0.826 (inactive) | 0.109 (inactive) | 2.03
COc1cccc([C@H]2Oc3ccc(OC)cc3C(=NO[C@@H]3O[C@H](COC(C)=O)[C@@H](OC(C)=O)[C@H](OC(C)=O)[C@H]3OC(C)=O)[C@@H]2O)c1 | -1.34 (inactive) | -0.191 | 0.158 (inactive) | -0.0728 (inactive) | -0.362 (inactive) | 0.146 (inactive) | -1.09 | 0.484 (inactive) | 0.905 (inactive) | 0.486
C[C@@H]1CC[C@H]2C(=O)O[C@@H](Cc3ccccc3)CN2[C@H]1c1ccc(Br)cc1 | -0.28 (inactive) | -0.148 | 2.26 (inactive) | 0.935 (inactive) | 0.277 (inactive) | 0.563 (inactive) | -0.536 | -0.251 (inactive) | -0.286 (inactive) | -0.621
COC(=O)CC=C[C@@H](C)[C@H](OCc1cccc(-c2ccccc2)c1)C1CCCCC1 | -0.249 (inactive) | -0.289 | 1.56 (inactive) | 1.02 (inactive) | 0.0674 (inactive) | 0.367 (inactive) | -0.484 | -0.491 (inactive) | 0.228 (inactive) | -0.471

Reference: PubChem BioAssay
